{"source": "PubChem BioAssay AID2435", "about": "(The Scripps Research Institute Molecular Screening Center, 2010)", "note": "Screen size: about 320,000 compounds; about 1,000 (0.31%) were called active.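 The calls were made as follows: active = activation above the mean of all tested compounds plus 3 SD, cutoff set per screening run (cut at about 20% in these data); inactive = the rest.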 The list comes from a sample in which actives are over-represented; it also holds similar structures and randomly drawn compounds.", "data": [{"target": "Oxytocin receptor (Homo sapiens) (UniProt P30559)", "sequence (P30559 whole entry, looked up)": "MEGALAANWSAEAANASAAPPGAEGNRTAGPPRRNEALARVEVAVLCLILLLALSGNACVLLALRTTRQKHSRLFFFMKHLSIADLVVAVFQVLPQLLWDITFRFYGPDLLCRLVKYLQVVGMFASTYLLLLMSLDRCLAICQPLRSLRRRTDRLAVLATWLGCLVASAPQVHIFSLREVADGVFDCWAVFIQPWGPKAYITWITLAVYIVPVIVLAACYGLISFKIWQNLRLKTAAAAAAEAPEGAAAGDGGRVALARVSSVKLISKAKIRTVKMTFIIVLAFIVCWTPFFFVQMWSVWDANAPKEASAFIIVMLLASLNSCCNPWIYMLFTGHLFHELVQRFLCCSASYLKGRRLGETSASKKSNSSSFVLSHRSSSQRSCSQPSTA", "experiment": "oxytocin receptor activation by calcium flux – fluorescence, CHO-OTR cells, Fluo-8 calcium, primary screen (AID 2435);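 also: peak over basal fluorescence ratio from a 100 s FLIPR kinetic read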", "conditions": "Fluo-8 calcium fluorescence, at 3 µM, hits give high values, normalized: DMSO 0%, oxytocin 100%", "values": [{"smiles": "Cc1ccc(S(=O)(=O)N(C)C)cc1NC(=O)C1Cc2ccccc2CN1C(=O)c1ccco1", "note": "(stereo unspecified)", "activation": "-0.61% (inactive)"}, {"smiles": "COc1cc(/C=C2/SC(=S)N(Cc3ccccc3)C2=O)cc(OC)c1O", "activation": "23.8% (active)"}, {"smiles": "Cc1ccc(CNC(=O)c2c(-c3ccccc3)noc2C)cc1", "activation": "-1.84% (inactive)"}, {"smiles": "O=C(/C=C/c1ccc2c(c1)OCCO2)c1ccc(O)cc1", "activation": "1.57% (inactive)"}, {"smiles": "COCCCNC(=S)NC(=O)c1ccccc1", "activation": "0.86% (inactive)"}, {"smiles": "COc1ccc(S(=O)(=O)NCCc2c[nH]c3ccccc23)cc1OC", "activation": "4.77% (inactive)"}, {"smiles": "CCCCCCCCCCCCN1C(=O)CSC1c1cccnc1", "note": "(stereo unspecified)", "activation": "-0.53% (inactive)"}, {"smiles": "CCc1ccc(NC(=O)Cn2nnc(C(=O)NCc3ccc(OC)cc3)c2N)cc1", "activation": "0.62% (inactive)"}, {"smiles": "CCOC(=O)CN(C)S(=O)(=O)c1ccc(-c2cc(C(=O)OC)sc2C(F)(F)F)cc1", "activation": "1.32% (inactive)"}, {"smiles": "CCOc1cc(/C=C2/C(=N)N3OC(C)=CC3=NC2=O)ccc1OC", "activation": "-0.04% (inactive)"}, {"smiles": "CCCc1nc2c(c(=O)c3ccccc3n2C)c(=O)n1C1CCCCCC1", "activation": "52.1% (active)"}, {"smiles": "COc1ccc(C(C#N)N2N=C(C)CC2(C)C)cc1", "note": "(stereo unspecified)", "activation": "0.73% (inactive)"}, {"smiles": "COc1cc(OC)c(N2CC(C(=O)Nc3cc(Cl)ccc3N3CCOCC3)CC2=O)cc1Cl", "note": "(stereo unspecified)", "activation": "10.6% (inactive)"}, {"smiles": "CCc1ccc2c(c1)C1(NN=C(c3ccccc3)S1)C(=O)N2", "note": "(stereo unspecified)", "activation": "-1.26% (inactive)"}, {"smiles": "Cn1cccc1C1(C(F)(F)F)NCCNC1=O", "note": "(stereo unspecified)", "activation": "1.22% (inactive)"}, {"smiles": "O=C(NCc1cccnc1)C12CC3CC(CC(C3)C1)C2", "activation": "-0.43% (inactive)"}, {"smiles": "O=C(CCCN1CCc2[nH]c3ccc(F)cc3c2C1)c1ccc(F)cc1", "activation": "24.7% (active)"}, {"smiles": "CC(C)C(=O)Nc1cccc(NC(=S)NC(=O)C(c2ccccc2)c2ccccc2)c1", "activation": "4.03% (inactive)"}, {"smiles": "O=c1c2ccccc2nc2n1C(CSc1ccc(F)cc1)CN2", "note": "(stereo unspecified)", "activation": "0.69% (inactive)"}, {"smiles": "CCn1cc(CCC(=O)NCc2ccc(F)cc2)c2ccccc21", "activation": "-1.14% (inactive)"}, {"smiles": "COC(=O)c1ccc(COC(=O)C2CCN(S(=O)(=O)c3c(Cl)cccc3Cl)CC2)o1", "activation": "0.45% (inactive)"}, {"smiles": "OCCN(Cc1ccccc1)Cc1ccc(Cl)cc1", "activation": "-0.86% (inactive)"}, {"smiles": "CCc1c(C)sc(NC(=O)OC)c1C(=O)N1CCOCC1", "activation": "-0.45% (inactive)"}, {"smiles": "O=C(Cc1ccc(Cl)cc1)NC(=S)Nc1ccccc1O", "activation": "55.4% (active)"}, {"smiles": "CN(CC(=O)Nc1ccc(OC(F)(F)F)cc1)C(=O)C1CCC1", "activation": "3.13% (inactive)"}, {"smiles": "Cc1ccc(-n2ncc3c(Nc4cccc(C(=O)O)c4)ncnc32)cc1", "activation": "-1.04% (inactive)"}, {"smiles": "COc1cccc(CNCCc2c[nH]c3ccccc23)c1OCc1ccccc1F", "activation": "23.9% (active)"}, {"smiles": "Cc1cccc(NC(=O)C(C)N2C(=O)C3C4CC(C(Br)C4Br)C3C2=O)c1", "note": "(stereo unspecified)", "activation": "8.44% (inactive)"}, {"smiles": "Cc1ccccc1NC(=O)NCC1CCN(Cc2cccc(Cl)c2)CC1", "activation": "1.57% (inactive)"}, {"smiles": "Cc1ccc(NC(=S)NC(=O)c2ccc(-c3ccccc3)cc2)cc1", "activation": "1.22% (inactive)"}, {"smiles": "O=C(NCC1CCN(Cc2ccccc2Cl)CC1)Nc1cccc(Cl)c1", "activation": "4.22% (inactive)"}, {"smiles": "COc1ccc(NS(=O)(=O)c2ccc(NC(=S)NC(=O)CC(C)C)cc2)cc1", "activation": "22.5% (active)"}, {"smiles": "CCOc1cc(/C=C/c2nc3ccccc3c(=O)[nH]2)cc(Br)c1OC", "activation": "0.74% (inactive)"}, {"smiles": "COc1ccc(C(=O)NNC(=S)NC(=O)c2ccccc2)cc1", "activation": "55% (active)"}, {"smiles": "Cc1ccc(C(=O)NC(=S)Nc2ccccc2C)cc1", "activation": "-1.72% (inactive)"}, {"smiles": "Cc1cc(S(=O)(=O)N2CCOCC2)ccc1OCC(=O)Nc1cccc(C(F)(F)F)c1", "activation": "0.91% (inactive)"}]}]}
